# Shown are actives, neighbours in structure and some others; about 2.1% of the full set was active somewhere.
# Shn3 3UTR inh = Schnurri-3 reporter inhibition in Clone20 osteoblasts. Clone20 osteoblast Shn3 3'UTR firefly luciferase, 24 h. inhibition, % at 12.5 µM. 360,000 compounds, 0.52% hits. AID 588674;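 active means mean inhibition of at least 75% with every replicate also reaching 75%; inconclusive means mean inhibition at least 75% but some replicate below; inactive means mean inhibition below 75%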
# PAX8 reporter = inhibitors of PAX8 transcriptional activity in RMG-I cells | inhibition, % at 12.6 µM | AID 652154 | RMG-I TPO-luciferase reporter, SteadyGlo, 24 h | 360,000 compounds, 1.2% hits;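 active means mean replicate inhibition at least 60% with every replicate also reaching 60%; inconclusive means only one of the two criteria is met; inactive means mean below 60% and not all replicates reaching 60%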;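 further: luciferase light reporting Pax8 driven TPO promoter activity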
# LMP1 NFkB inh = Epstein-Barr LMP1 NF-kappaB reporter inhibition; LMP1-induced NF-kappaB luciferase reporter cells, luminescence; inhibition, % at 12.5 µM; 350,000 compounds, 0.69% hits; AID 504558; in the data active means inhibition above about 41%; inconclusive means no clear call, values can overlap the other calls
# TRPM1 prom inh = MITF TRPM1 promoter inhibition in SK-MEL-5 cells | SK-MEL-5 TRPM1 promoter luciferase, 24 h | inhibition, % at 12.5 µM | 330,000 compounds, 0.83% hits | AID 488899;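 active means mean inhibition across replicates of 60% or more, whatever share of single replicates reaches that level; inconclusive means some that reach 60%, reason not given; inactive means mean inhibition across replicates below 60%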
# aSyn 5UTR inh = 5' untranslated region of α-synuclein, MLPCN primary screen | 300,000 compounds, 0.82% hits | inhibition, % (tested at 7.5 µM) | alpha-synuclein 5'UTR reporter, inhibitor activity; in the data active means inhibition above about 60%; inconclusive means no clear call, values can overlap the other calls;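 further: H4 neuroglioblastoma cells stably carrying SNCA 5'UTR luciferase fusion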
# Hits are given with their value; 0 = inactive; ? = inconclusive; - = no result given.
SMILES,Shn3 3UTR inh,PAX8 reporter,LMP1 NFkB inh,TRPM1 prom inh,aSyn 5UTR inh
COCCN(C(=O)COC(=O)/C=C/c1cccc(OC)c1)c1c(N)n(CC(C)C)c(=O)[nH]c1=O,0,67,0,0,-
COc1ccc(C)cc1N(CC(=O)Nc1ccc2c(c1)OCCO2)S(C)(=O)=O,0,0,0,0,0
CC(NC(=O)c1ccc([N+](=O)[O-])o1)C12CC3CC(CC(C3)C1)C2 (stereo not drawn),0,66,0,70,0
CC(=O)Nc1sc(C)c(C)c1C(=O)OCC(=O)N(CC(C)C)c1c(N)n(Cc2ccccc2)c(=O)[nH]c1=O,0,0,0,103,77
CN(C)c1ccc(CNc2nc3ccccc3n2C)cc1,0,0,0,-,-
CC(C)CC#Cc1ccc([C@@H]2[C@@H](CO)N3CCCCN(S(=O)(=O)c4ccc(F)cc4)C[C@H]23)cc1,-,91.4,-,-,-
O=C(N/N=C/c1ccc([N+](=O)[O-])s1)c1ccncc1,0,-,0,?,0
COc1cccc(C(=O)CSc2nnc(-c3ccco3)n2CC2CCCO2)c1 (stereo not drawn),0,0,0,0,0
COc1ccc(Cl)cc1NC(=O)CN1C(=O)NC2(CCCC2)C1=O,0,0,0,0,0
COc1ccc(-c2ccc([C@H]3[C@@H](CO)N4C(=O)CN(C(=O)c5cccnc5)C[C@H]34)cc2)cc1,-,0,-,-,-
CC(=O)NC(c1cc(F)c2cccnc2c1O)C1CC1 (stereo not drawn),0,0,0,0,-
O=C(CN(c1ccccc1)S(=O)(=O)c1ccccc1)N/N=C/c1ccc(OC2CSC2)cc1,-,-,-,-,0
CCOC(=O)C1=C(C)N(CCCC(=O)O)C(=O)NC1c1ccc2ccccc2c1 (stereo not drawn),86.1,0,0,0,0
CC(C)c1ccc(-n2c(-c3ccccc3)c[n+]3c2CCc2ccccc2-3)cc1,0,90,0,88,78
Cc1ccc(-c2csc3ncnc(N4CCc5ccccc5C4)c23)cc1,0,0,0,0,0
Cc1cc(C)n2ncc(-c3cccc(Br)c3)c2n1,0,0,0,0,0
Cc1ccc(-c2nc(-c3ccccc3)no2)c(Cl)c1,0,0,0,0,95
Cc1cccc[n+]1CC(=O)/C=C1\N(C)c2ccccc2C1(C)C,0,0,0,0,0
C[C@H](CO)N1C[C@H](C)[C@H](CN(C)S(=O)(=O)c2ccc(Cl)cc2)OCCCC[C@H](C)Oc2ccc(NC(=O)Nc3ccccc3)cc2C1=O,-,64.9,-,-,-
Cc1ccc(C(=O)Nc2cccc(C(=O)O)c2)cc1S(=O)(=O)N1CCCCC1,0,-,44,0,-
COc1ccc(-c2cc(N)n(S(=O)(=O)c3c(F)c(F)c(F)c(F)c3F)n2)cc1OC,0,-,0,98,0
C[C@@H]1CCCCO[C@H](CN(C)Cc2ccc(C(F)(F)F)cc2)[C@@H](C)CN([C@@H](C)CO)C(=O)c2cc(NS(=O)(=O)c3ccc(F)cc3)ccc2O1,-,103.1,-,-,-
Cc1ccc(S(=O)(=O)NCC(c2ccco2)S(=O)(=O)c2ccccc2)cc1 (stereo not drawn),0,0,0,0,0
COc1cc(/C=N/NS(=O)(=O)c2ccc(C)cc2)ccc1OCc1ccc(C(=O)O)cc1,0,100,61,72,84
O=C(N/N=C/c1ccc([N+](=O)[O-])o1)c1ccncc1,0,0,-,-,0
SMILES,Shn3 3UTR inh,PAX8 reporter,LMP1 NFkB inh,TRPM1 prom inh,aSyn 5UTR inh
COCCCNC(=O)C[C@H]1C[C@H](C(=O)N2CCOCC2)[C@@]2(CCC3CCCC3)c3[nH]c4cc(-c5ccco5)ccc4c3CCN2C1=O,0,0,0,0,-
Cc1cc(NCCCN2CCOCC2)n2nc(C)c(-c3ccc(F)cc3)c2n1,0,-,0,0,0
CCC1=C(CC2NCCc3ccccc32)CC2c3cc(OC)c(OC)cc3CCN2C1 (stereo not drawn),0,0,0,70,-
C[C@@H]1CCCCO[C@@H](CN(C)Cc2ccc(Cl)c(Cl)c2)[C@H](C)CN([C@H](C)CO)C(=O)c2cc(NC(=O)c3ccccc3)ccc2O1,-,96.6,-,-,-
COc1ccc(N2C(=O)c3ccccc3NC2c2ccccc2O)cc1 (stereo not drawn),0,0,0,-,0
CC1CC(=O)c2c(cc3c(-c4c(O)cc(O)c5c(O)c6c(cc45)OC(C)CC6=O)c(O)cc(O)c3c2O)O1 (stereo not drawn),0,-,0,79,70
c1ccc(-c2noc(-c3ccc4c(c3)OCO4)n2)nc1,0,-,77.7,92.3,90.6
CC(C)Cc1nnc(NC(=O)c2ccncc2)s1,0,-,0,0,0
COC(=O)C1=C(C)N(CCCC(=O)O)C(=O)NC1c1cccc(Cl)c1Cl (stereo not drawn),0,0,51.3,0,0
Cc1cc(/C=N/NC(=O)c2c(Br)cnn2C)c(C)n1-c1cccc(Br)c1,0,77,0,0,0
CCN(CC)C(=O)Oc1ccc2c(=O)c(-c3ccc(OC)cc3)coc2c1,0,-,0,0,0
CCN(CC)c1ccc(/C=N/Nc2nc3ccccc3[nH]2)c(O)c1,0,-,55,0,84
CCC(=O)NC(c1cc(Cl)c2cccnc2c1O)C(C)C (stereo not drawn),0,0,47,0,-
NC(=O)CC(NC(=O)Cc1cccc2ccccc12)c1ccc(NCc2ccc(F)cc2)c([N+](=O)[O-])c1 (stereo not drawn),0,0,52,0,0
FC(F)Oc1ccc(-c2c[n+]3c(n2-c2ccccc2)CCCCC3)cc1,0,0,0,0,0
CCCOc1c(OC)cccc1C1CC(=O)Nc2cc3c(cc21)OCO3 (stereo not drawn),0,-,0,0,0
CC1CCc2nc(NC(=O)C3COc4ccccc4O3)sc2C1 (stereo not drawn),0,0,0,0,63
NC(=O)CC(NC(=O)c1ccc(Br)cc1)c1ccc(N2CCC(Cc3ccccc3)CC2)c([N+](=O)[O-])c1 (stereo not drawn),0,0,0,0,0
O=C(CCS(=O)(=O)c1ccccc1)Nc1nccs1,0,0,84,0,0
COc1cccc(C(=O)N[C@@H](Cc2cccnc2)C(=O)N2CCC[C@H]2C(=O)NC2CCCC2)c1,-,0,-,-,-
COc1ccc(C2=NOC(C(=O)NCc3ccc(F)cc3)C2)cc1OC (stereo not drawn),0,-,0,0,82

# Screening data as filed in PubChem BioAssay.
